A number with no mark means an inactive call. Activity calls are given as the source filed them. Calls follow the shape of the dose curve; as a rule, active = well fitted curve in the direction sought with a large enough effect in the repeat runs; inconclusive = weak or mixed curves; inactive = flat fitted curve, though single readings scatter.
experiment: qHTS assay to test for compound auto fluorescence at 590 nm (red) in HepG2 cell free culture (AID 720684); details: cell-free medium autofluorescence, red 540/590 nm; series mostly up to 91.3 µM; fluorescence, % of Rose Bengal: at the top concentration
From the text: U.S. Tox21 Program National Center for Advancing Translational Sciences [NCATS] NIH Chemical Genomics Center [NCGC] U.S. Environmental Protection Agency [EPA] National Institutes of Environmental Health Sciences [NIEHS] National Toxicology Program [NTP] U.S. Food and Drug Administration [FDA] Tox21 Assay Overview: Compound auto fluorescence often interferes with screening of the compound library against various biological targets and signaling pathways. Some of these compounds may have fluorophoric properties. Such properties may interfere with the assay outputs resulting in false positives and/or negatives. To decrease such complications and ensure the compound activities are relevant in terms of biological response, the Tox21 10K compound library was screened for auto fluorescence. From the fluorophores used as reporter signals in our screening assays, the auto fluorescence equivalencies of compounds against three fluorophores have been evaluated: Triamterene, Fluorescein and Rose Bengal sodium for blue, green and red fluorescence, respectively. The fluorescence intensities were measured using Excitation/Emission wavelengths at 405/460nm, 485/535nm and 540/590nm for blue, green and red labels, respectively. This assay includes the red fluorescence data.
Tox21 Assay Protocol Summary: 5 uL of culture medium (MEM containing 10% FBS) per well was dispensed into black wall/clear bottom 1536-well plates using a Multidrop Combi Dispenser (ThermoFisher Scientific, Waltham, MA). After 23 nL compound or DMSO vehicle was transferred into assay plate by a pintool work station (Kalypsys, San Diego, CA), fluorescence intensities in the assay plates were measured by an Envision (PerkinElmer, Shelton, CT) plate reader using three labels for measuring blue, green and red fluorescence at […] 460, 535 and 590nm respectively.
% is scaled to controls: 0 for no effect and ±100 for the full control effect.

SMILES | fluorescence, % of Rose Bengal | Potency
CCN1CCN(c2cc(-c3ccc(F)cc3)c3c(n2)CCCCCC3)CC1 | -0.263% [at 46 µM] | 
CC(C)c1ccc(O)c(C(C)C)c1 | -0.202% | 
CCOC(=O)[C@@](C)(N)Cc1ccc(O)c(O)c1 | 0.0263% [at 18.6 µM] | 
COc1cc(C(C)C)c2c(c1)S(=O)(=O)N(COc1cc(=O)n3cccc(OCCN4CCCCC4)c3n1)C2=O | -0.164% [at 18.6 µM] | 
C[Si](C)(C)Cl | -0.0432% | 
CC(C)N=C(N)/N=C(\N)Nc1ccc(Cl)cc1 | 0.0381% [at 18.6 µM] | 
CCN(CC)CCOc1ccc(C(O)(Cc2ccc(Cl)cc2)c2ccc(C)cc2)cc1 (stereo not given) | 0.174% [at 46 µM] | 
Cc1nc(Nc2ncc(C(=O)Nc3c(C)cccc3Cl)s2)cc(N2CCN(CCO)CC2)n1 | 0.364% [at 46 µM] | 
CN(Cc1cc(Br)cc(Br)c1N)C1CCCCC1 | 0.618% [at 46 µM] | 
CN(C)CCCN1c2ccccc2Sc2ccc(C(F)(F)F)cc21 | 0.0541% [at 46 µM] | 
Oc1ccc(-c2ccccc2)c(Cl)c1 | 0.0408% | 
CCCCCCCCCCCCN(CCO)CCO | 0.0035% | 
COC(=O)C1=C(C)NC(C)=C(C(=O)OCCCN2CCC(c3ccccc3)(c3ccccc3)CC2)C1c1cccc([N+](=O)[O-])c1 (stereo not given) | 0.114% [at 46 µM] | 
CCCCCCOc1cc(C)c(O)c(C)c1C | -0.363% [at 95.7 µM] | 
CCC(C)c1cc([N+](=O)[O-])cc([N+](=O)[O-])c1OC(=O)OC(C)C (stereo not given) | -0.0098% | 
C1CC(COCC2CO2)CCC1COCC1CO1 (stereo not given) | -0.213% | 
O=S(=O)(O)CCCN1CCOCC1 | -0.229% | 
NCCCCCCNCCCCCCN | -0.183% | 
Cc1c(C)n(Cc2ccccc2)c2ccc(C(=O)OCCN(C)C)cc12 | 0.115% [at 46 µM] | 
CCN(CC)CCSC(=O)C(c1ccccc1)c1ccccc1 |  | inactive

SMILES | fluorescence, % of Rose Bengal | Potency
CCN=C1C=CC(=C(c2ccc(N(CC)CC)cc2)c2ccc(N(CC)CC)cc2)c2ccccc21 | -0.317% | 
C=CC(=O)OCC(O)COc1ccccc1 (stereo not given) | 0.0726% | 
O=Cc1ccc(F)cc1 | -0.34% | 
C=C(c1ccc(C(=O)O)cc1)c1cc2c(cc1C)C(C)(C)CCC2(C)C |  | inactive
Cc1c(-c2ccc(O)cc2)n(Cc2ccc(OCCN3CCCCCC3)cc2)c2ccc(O)cc12 | 0.107% [at 46 µM] | 
CCNc1nc(NC(C)CC)nc(OC)n1 (stereo not given) | 0.0283% | 
CCCCCCOc1ccc(O)cc1 | 0.0411% | 
CC(C(O)c1ccccc1)N(C)CCOC(c1ccccc1)c1ccccc1 (stereo not given) | 0.0349% [at 46 µM] | 
CC(C)(C)c1cc(/C=C2\SC(=N)NC2=O)cc(C(C)(C)C)c1O | 0.533% | 
CCCOc1sc(C(=O)N2CCC(c3cc(CN)ccc3F)CC2)c(C)c1Br | 0.204% | 
Cc1occc1SSc1ccoc1C | 0.123% | 
CCCCOc1ccc(C(=O)CCN2CCCCC2)cc1 | -0.355% [at 18.6 µM] | 
CCCCCCCCCCCC(=O)N(CC)CC | -0.133% | 
CC(=O)Nc1ccc(O)cc1 |  | inactive
NC(=O)c1ccccc1N | -0.0093% | 
O[C@@H](c1cc(C(F)(F)F)nc2c(C(F)(F)F)cccc12)[C@H]1CCCCN1 | 0.159% [at 46 µM] | 
NC(=O)C(=O)N/N=C/c1ccc([N+](=O)[O-])o1 | 0.0012% [at 46 µM] | 
C=CC(C)(CCC=C(C)C)OC(=O)/C=C/c1ccccc1 (stereo not given) | 0.0544% | 
COC(=O)CC(C)CCC=C(C)C (stereo not given) | 0.185% | 
COc1ccc2sc(C(=O)Nc3nnn[nH]3)c(OC(C)C)c2c1 | 0.144% | 
